Rab9 promoter act: qHTS Assay for Rab9 Promoter Activators; hit rate 2.8% among 320,000; Huh7 Rab9 promoter-luciferase reporter, luminescence, 24 h; Potency, µM (top dose mostly 9.22 µM), for inactives: top-dose activation, negative = inhibition, actives largely listed as activators; AID 485297, 2010; further: % of control where 0% means no effect; nearly all actives have a fitted effect of over 60% in size
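Cells were plated at 1500 per well in reduced-serum medium with 10% FBS and left 2 h. Compound in DMSO was then added for 24 h at 37 °C. Reporter signal was read by luminescence after 10 min with luciferase detection reagent.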
p53 reactivation: qHTS assay for re-activators of p53 using a Luc reporter. AID 504706, 2011. hit rate 0.063% among 320,000. H1299 p53-A138V BP100-luciferase reporter, luminescence, 24 h. Potency, µM (doses to about 92.2 µM), without a hit: at the top dose activity change, positive = activation, usual class: activators; further: % of control where 0% means no effect; nearly all actives have a fitted effect of over 45% in size
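H1299 (p53-null), stable ts p53-A138V + BP100-Luc; 1000 cells/well, Opti-MEM/10% FBS; cpd 4 pt, 1:5; 24 h, 37 deg C, 5% CO2; detection reagent 10 min RT; luminescence.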
ELG1 genotox: qHTS screen for small molecules that induce genotoxicity in human embryonic kidney (HEK293T) cells expressing luciferase-tagged ELG1. hit rate 1.3% among 330,000. AID 504466, 2011. Potency, µM (doses to about 46 µM), inactives show at the highest dose activity change, positive = activation, hits mostly activators. HEK293T ELG1-luciferase reporter, luminescence, 16 h; further: % of control where 0% means no effect; nearly all actives have a fitted effect of over 60% in size
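Genotoxicity was scored as increased ELG1-luciferase reporter signal, measured by ONE-Glo luminescence (30 min, room temperature). Compound or vehicle exposure of the HEK293T reporter cells lasted 16 hr at 37°C.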
FLuc counter: qHTS profiling assay for firefly luciferase inhibitor/activator using purifed enzyme and Km concentrations of substrates (counterscreen for miR-21 project). Luciferin 4-monooxygenase (Photinus pyralis), P08659. purified FLuc, Km substrates, luminescence inhibition. Potency, µM (titrated, usually from 57.5 µM), without a hit: at the highest dose activity change, negative = inhibition, actives largely listed as inhibitors. hit rate 6.9% among 360,000. AID 588342, 2011;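 further: plate controls were vehicle for no effect and reference inhibitor for full effect; nearly all actives have a fitted effect of over 55% in size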
Target sequence (P08659 whole entry, looked up): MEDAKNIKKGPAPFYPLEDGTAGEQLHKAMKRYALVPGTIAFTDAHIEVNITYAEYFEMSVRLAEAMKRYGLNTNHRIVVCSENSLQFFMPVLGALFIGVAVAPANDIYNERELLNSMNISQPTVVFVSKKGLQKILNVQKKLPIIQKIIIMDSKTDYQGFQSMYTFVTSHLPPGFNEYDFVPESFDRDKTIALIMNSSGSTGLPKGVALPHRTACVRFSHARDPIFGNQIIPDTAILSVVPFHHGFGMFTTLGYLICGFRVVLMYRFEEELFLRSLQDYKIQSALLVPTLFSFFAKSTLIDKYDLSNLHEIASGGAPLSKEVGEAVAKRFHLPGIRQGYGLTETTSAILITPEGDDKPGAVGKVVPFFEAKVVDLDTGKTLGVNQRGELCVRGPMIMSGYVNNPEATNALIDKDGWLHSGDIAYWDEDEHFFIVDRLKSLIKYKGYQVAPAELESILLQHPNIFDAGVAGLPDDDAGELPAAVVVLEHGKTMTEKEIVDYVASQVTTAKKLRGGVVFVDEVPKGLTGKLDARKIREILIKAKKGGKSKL
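Purified P. pyralis luciferase (10nM final) with 10uM D-luciferin and 10uM ATP (Km levels) in 50mM Tris acetate pH 7.5, 10mM Mg acetate, 0.01% Tween-20, 0.05% BSA; qHTS 6-point titration, ~60 µM downward; luminescence read.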
NPC1 promoter act: qHTS Assay for NPC1 Promoter Activators | Huh7 NPC1 promoter luciferase reporter, 24 h | Potency, µM (highest dose often 9.22 µM), without a hit: at the top dose activation, usual class: activators | hit rate 2.4% among 320,000 | AID 485313, 2010; further: % of control where 0% means no effect; nearly all actives have a fitted effect of over 60% in size
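In 1536-well qHTS, Huh7 cells harboring an NPC1 promoter–luciferase construct received compound for 24 h; activation was quantified by luminescence following luciferase reagent addition.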
SMN2 splice up: qHTS Assay for Enhancers of SMN2 Splice Variant Expression. hit rate 2.8% among 210,000. Potency, µM (top dose mostly 46.1 µM), without a hit: top-dose activity change, positive = activation, hits mostly activators. HEK293 SMN2-luciferase splicing reporter, luminescence, 30-36 h; further: % of control where 0% means no effect; nearly all actives have a fitted effect of over 55% in size
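HEK293 cells carry an SMN2 minigene-luciferase reporter in which exon 7 inclusion puts luciferase in frame. Cells were seeded at 2000 cells/well, attached for 10-12 hours, then exposed to compounds for 30-36 hours at 37C before ONE-Glo luminescence.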
* hit, by the source's call; ? = inconclusive; / = not tested or not shown; [ ] = remark or other dose. Hits are enriched below; roughly 7.4% of the tested compounds scored in any of these assays. The call rests on the fitted dose curve; in most records, active means well fitted curve in the direction sought with a large enough effect; inconclusive means small, poorly fitted or top-dose-only effect, or another doubt; inactive means no such curve, though single readings can be large; an effect the other way counts as inactive or inconclusive. Potency means the concentration at half of the fitted maximal effect.

SMILES	Rab9 promoter act	p53 reactivation	ELG1 genotox	FLuc counter	NPC1 promoter act	SMN2 splice up
Cc1nn(-c2ccccc2)c(OC(=O)C(C)C)c1Sc1ccc(Cl)cc1	/	/	/	13µM*	/	1%
O=C(Cn1nnc(-c2ccccc2)n1)c1ccccc1	11%	7%	10%	?	11%	-14%
Cc1cc2nc(-c3ccc(SCC(=O)N4CCOCC4)nc3)[nH]c2cc1C	3.5µM*	-4%	2%	0.67µM*	?	?
O=Nc1c(O)[nH]c2ccccc12.[Cu].[O-]/N=C1/C(=[OH+])Nc2ccccc21	/	/	/	/	/	-6%[9.22 µM]
Cc1ccc(-c2nnc(Nc3ccc4c(c3)OCO4)c3ccccc23)cc1S(=O)(=O)NCCO	16%	-8%	-1%	15µM*	0%	-16%[1.84 µM]
Oc1ccc(Cl)cc1C1=Nc2ccccc2N=C(c2ccccc2)C1	/	/	/	-1%	/	29%
Cc1ccc(-n2nc(CO)c(C(=O)NCc3cccnc3)n2)cc1C	/	/	/	?	/	-36%
CC[N+]1(C)[C@@H]2CC[C@H]1CC(OC(=O)[C@H]1CC[C@@](C(=O)OC3C[C@H]4CC[C@@H](C3)[N+]4(C)CC)(c3ccccc3)c3ccccc31)C2 (stereo not given in full)	/	/	/	/	/	-6%[20.6 µM]
O=c1c2cnn(-c3ccccc3)c2ncn1Cc1cccnc1	-7%	-7%	-7%	-2%	2%	-10%
Cc1nc2oc3ccc(Cl)cc3c(=O)c2cc1C(=O)O	?	16%	16%	24µM*	?	/
COc1ccc(/C=C/C2=Nc3ccccc3NC(C)(C)C2)cc1OC	?	10%	-5%	6µM*	29%	/
O=C(O)[C@@H]1C[C@H](C(=O)O)N1	1%[46.1 µM]	/	/	/	7%[46.1 µM]	1%
COCCn1c(C)cc(C(=O)COC(=O)c2ccc(NC(=O)CC#N)cc2)c1C	2.2µM*	?	?	11µM*	2.8µM*	11µM*
CCCCCCOc1ccc(/C=C/C(=O)Nc2sc3c(c2C(=O)OC)CCC3)cc1OC	/	/	/	-9%	/	4%
CN(C(=O)c1ccco1)c1nc(-c2ccc(Cl)cc2)cs1	3.2µM*	22%	14%	6µM*	?	/
CCN1C(=O)c2ccccc2S(=O)c2ccc(C(=O)N3CCN(c4cc(Cl)ccc4C)CC3)cc21 (stereo not given)	/	/	/	-1%	/	-37%
O=S(=O)(NCc1nnc2ccccn12)c1ccc(Cl)cc1	0%	3%	3%	3%	-3%	/
O=C(CN1C(=O)c2ccccc2S1(=O)=O)Nc1ccc([N+](=O)[O-])cc1	/	1%	-2%	/	/	/
CCOC(=O)c1nn(-c2cc(C(=O)OC)cc(C(=O)OC)c2)cc1O	-3%	7%	4%	2%	-2%	2%
Cc1cccc(NC(=O)CSc2cn(CC(=O)N3CCC(C)CC3)c3ccccc23)c1C	/	/	/	-13%	/	/
COc1ccc(-c2nc3ccccn3c2C=O)cc1	3.2µM*	?	?	11µM*	4µM*	?
Cc1cc(=O)n2[nH]c(NCc3ccc(F)cc3)nc2n1	/	/	/	-11%	/	8%
CCN(CC)C(=O)C1CCCN(c2ncnc3c2cnn3-c2cccc(C)c2)C1 (stereo not given)	-7%	-3%	?	?	-3%	-18%
CCn1nc(C(=O)OCC(=O)c2ccc(F)cc2)c2ccccc2c1=O	-2%	2%	-5%	-20%	-1%	-7%
COc1ccc(COc2cccc(C=O)c2)cc1	?	0%	-1%	24µM*	?	/
SMILES	Rab9 promoter act	p53 reactivation	ELG1 genotox	FLuc counter	NPC1 promoter act	SMN2 splice up
Cc1c(N=C2C=C(Br)C(=O)C(Br)=C2)c(=O)n(-c2ccccc2)n1C	23%	-3%	1%	15µM*	2%	-3%
O=Cc1c(OCc2ccccc2)ccc2ccccc12	?	4%	?	12µM*	?	14µM*
Cc1nc(NC(=O)C2CC2)sc1C(=O)Nc1ccccc1Cl	2.5µM*	/	13%	?	3.5µM*	/
N#Cc1c(C(F)(F)F)cc(=O)n2c1[nH]c1ccccc12	2%	-19%	-6%	27µM*	0%	/
CC(C)c1ccc2c(c1)[C@H]1OCC[C@H]1[C@@H](c1cccs1)N2	-13%	?	1%	9.5µM*	-14%	-41%
Cc1ccc(C(=O)Nc2ccccc2C(=O)NC(Cc2ccccc2)C(=O)O)cc1 (stereo not given)	24%	4%	13%	11µM*	14%	13%
COc1ccc(-c2csc(-c3ccc(O)cc3)n2)cc1	2%	5%	?	9.5µM*	-21%	/
COc1ccccc1Oc1ccc2c(c1)C(=O)N(c1ccc(C)cc1)C2=O	16%	12%	-1%	?	-2%	-13%
CNS(=O)(=O)c1cccc(C(=O)OCC(=O)c2ccc3c(c2)OCCO3)c1	20%	8%	-1%	0.38µM*	9%	/
COc1ccc(OC)c(NC(=O)c2ccc3c(c2)OCO3)c1	13%	4%	8%	21µM*	15%	/
N/C(=N\OC(=O)c1ccc(Cl)cc1Cl)c1ccncc1	1.8µM*	15%	9.2µM*	1.9µM*	1.6µM*	/
O=C(Nc1ccc2c(c1)CCC2)c1ncoc1-c1ccccc1F	3%	3%	12%	8.5µM*	15%	/
CN(C)CCNC(=O)CN1N=C(c2ccccc2)CCC1=O	/	/	/	1%	/	/
CCN1CCN(c2ccc(S(=O)(=O)N3CCCCC3)cc2NC(=O)c2sccc2C)CC1	-2%	-5%	2%	4%	0%	/
COc1cccc(CNC(=O)c2ccc(Cn3c(SCc4ccccc4)nc4cccnc43)cc2)c1	/	/	/	5.4µM*	/	/
Nc1[nH]nc2nc3ccccc3cc12	1%	8%	3%	-13%	2%	8%
O=C(Cn1ncc2c3ccccc3n(Cc3ccccc3F)c2c1=O)NCc1ccccc1Cl	/	/	/	-6%	/	-1%
CC(Oc1ccccc1F)C(=O)NNC(=O)c1cccc(S(=O)(=O)N2CCN(C)CC2)c1 (stereo not given)	9%	-8%	2%	3%	1%	/
O=C(CSc1nnc(NC(=O)c2ccco2)s1)NC1CCCC1	1%	?	1%	-15%	-2%	16%
COc1cc(/C=N/NC(=O)c2sc3nc(C)cc(C)c3c2N)ccc1O	-7%	-1%	9%	5.4µM*	-3%	/
COc1ccc(CCNc2nc3cc(OC)c(OC)cc3c3nc(-c4ccccc4)nn23)cc1OC	/	/	/	-10%	/	-4%
Cc1ccc2c(c1)N=C(c1ccccc1)CC(C(Cl)Cl)=N2	3.2µM*	7%	?	8.5µM*	?	/
Cc1nc2cc(-c3ccccc3)nn2c(C)c1CCC(=O)N1CCN(c2ccc(F)cc2)CC1	/	/	/	?	/	4%

Assay outcomes deposited in PubChem BioAssay by National Center for Advancing Translational Sciences (NCATS).
